These results are taken from the supplement of paper PMC4709259.

Each structure is given as a SMILES string. Structures can show the parent of a compound that is named as a salt. ± gives the standard deviation.

This experiment has as its system Jurkat. As to the kind of experiment: cell count relative to DMSO control (fraction of control); higher = more cells (less growth inhibition). The note with it: 48 h.
Molecule `CC(=O)O[C@H]1C[C@@H]2CC[C@@H]3[C@H](CC[C@@]4(C)[C@H]3C[C@H]([N+]3(C)CCCCC3)[C@@H]4OC(C)=O)[C@@]2(C)C[C@@H]1N1CCCCC1` [Vecuronium Bromide] (concentration: 25 µM) came in with a cell count of 0.294 ± 0.13.
The value for `CN(C)CCC=C1c2ccccc2CCc2ccccc21` [Amitriptyline·HCl] (concentration: 25 µM) was 0.798 ± 0.033.
The value for `CC1=Nc2ccc(Cl)cc2S(=O)(=O)N1` [Diazoxide] (concentration: 25 µM) was 0.916 ± 0.04; that for `Cc1[nH]cnc1CN1CCc2c(c3ccccc3n2C)C1=O` [Alosetron·HCl] (concentration: 25 µM) was 0.592 ± 0.12; that for `O=C(C1CCCCC1)N1CC(=O)N2CCc3ccccc3C2C1` (stereo not drawn) [Praziquantel] (concentration: 25 µM) was 0.781 ± 0.048.
In turn, `CCCc1cc(=O)[nH]c(=S)[nH]1` [Propylthiouracil] (concentration: 25 µM) had a cell count of 0.981 ± 0.1.
The value for `CCc1cc(C(N)=S)ccn1` [Ethionamide] (concentration: 25 µM) was 1.05 ± 0.1.
To `O=C(CCCCCCC(=O)Nc1ccccc1)NO` [Vorinostat] (concentration: 250 nM) belongs 0.71 ± 0.048.
